Rows were chosen to be rich in hits. Some 3.7% of all compounds tested hit in one or more screens of this group.
miR-21 act – qHTS Assay for Modulators of miRNAs and/orActivators of miR-21. HeLa miR-21 FLuc reporter, luciferase, 48 h. 340,000 tested, under 10 active. Potency, µM (top dose mostly 38.3 µM), inactives show top-dose activity change, positive = activation, usual class: activators. AID 2288, 2010;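 also: % of control where 0% means no effect; miR-21 action dims this reporter so a rising signal means less miR-21 action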
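Luminescence from a firefly luciferase reporter carrying a miR-21 binding site downstream, stably expressed under a CMV promoter in HeLa cells that make miR-21 endogenously, reports miRNA modulation after 48 h compound exposure up to approximately 40uM final.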
ClpP mod – qHTS Assay for Activators of ClpP; actives 1.9% (n = 340,000); purified B. subtilis ClpP, FRET peptide cleavage, 20 min; ATP-dependent Clp protease proteolytic subunit (Bacillus subtilis (strain 168)), P80244; Potency, µM (series often up to 57.5 µM), inactives show at the highest dose activity change, negative = active; active = well fitted falling curve with a large enough effect; inconclusive = small, poorly fitted or top-dose-only effect; inactive = no such curve, though single readings can be large or run the other way; also: potency is read from the fitted curve at half-maximal effect; the source files actives as falling curves though it sought activators and does not explain the sign; nearly all actives have a fitted effect of over 65% in size
Target sequence (P80244 whole entry, looked up): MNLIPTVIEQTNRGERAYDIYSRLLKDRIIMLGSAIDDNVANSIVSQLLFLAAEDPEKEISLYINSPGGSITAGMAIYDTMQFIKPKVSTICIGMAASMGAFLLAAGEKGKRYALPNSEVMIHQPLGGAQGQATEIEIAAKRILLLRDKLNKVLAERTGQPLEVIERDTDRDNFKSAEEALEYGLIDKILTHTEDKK
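ClpP 10 microg/mL final, pH 8 Tris/KCl buffer with BSA, glycerol, Tween-20; compound pinned in; FRET-FV substrate; RT 20 min; Ex320/Em430; ΔFRET vs ADEP 5.8 microM, DMSO, no enzyme.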
TCR activator – Activators of T cell receptors: qHTS campaign; primary human leukocytes, anti-CD3, IL-2 HTRF, 48 h; 330,000 tested, under 10 active; Potency, µM (series often up to 9.22 µM), inactives show top-dose activation of IL-2 secretion, actives largely listed as activators; AID 504894, 2011; also: % of control where 0% means no effect
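Activity was scored as IL-2 release from primary human leukocytes given only a TCR signal (a-CD3 beads) plus compound for 48 hr. Detection used a two-antibody HTRF format read at 665nm.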
A549 tox – Nrf2 qHTS screen for inhibitors: counterscreen for cytotoxicity; AID 504648, 2011; actives 0.16% (n = 390,000); Potency, µM (highest dose often 46 µM), for the others: at the highest dose activity change, negative = cytotoxicity, actives largely listed as inhibitors; A549 ARE-Fluc cells, CellTiter-Fluor viability, 18-24 h; also: potency is read from the fitted curve at half-maximal effect; % is scaled to controls: 0 for no effect and ±100 for the full control effect
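A549 ARE-Fluc cells in 5% FBS OPTI-MEM, 5000 cells/well, rested 2 h then exposed to compounds in concentration-response for 18-24 h at 37 °C. Viability by CellTiter-Fluor fluorescence (Ex 405/Em 525) after 30 min; luciferase luminescence (BugLite, 15 min, RT) read afterwards.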
Nrf2 inh – Nrf2 qHTS screen for inhibitors. A549 ARE-Fluc reporter, luciferase luminescence, 18-24 h. Potency, µM (titrated, usually from 46 µM), inactives show at the top dose activity change, negative = inhibition, most hits filed as inhibitors. actives 2.1% (n = 360,000). AID 504444, 2011; also: potency is read from the fitted curve at half-maximal effect; % is scaled to controls: 0 for no effect and ±100 for the full control effect; nearly all actives have a fitted effect of over 60% in size
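Concentration-response testing used A549 ARE_Fluc cells at 5000 cells/well. Following an 18-24 h compound incubation, viability was read by fluorescence (Ex 405/Em 525) and luciferase output by luminescence.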
Nrf2 ARE act – qHTS of Nrf2 Activators. AREc32 ARE-luciferase reporter (MCF7-derived line), luminescence, 24 h. Potency, µM (top dose mostly 46.1 µM), inactives show top-dose activation, hits mostly activators. actives 0.31% (n = 410,000). AID 624171, 2012; also: potency is read from the fitted curve at half-maximal effect; % of control where 0% means no effect; nearly all actives have a fitted effect of over 65% in size
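Each well held 1000 AREc32 cells, which were incubated with compound for 24 hr at 37 deg C after overnight attachment, and ARE reporter activity was quantified by firefly luciferase luminescence.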
The depositor's hits bear a star; ? = inconclusive; / = not tested or not shown; [ ] = remark or other dose. Unless noted, calls follow the shape of the dose curve; as a rule, active = well fitted curve in the direction sought with a large enough effect; inconclusive = small, poorly fitted or top-dose-only effect, or another doubt; inactive = no such curve, though single readings can be large; an effect the other way counts as inactive or inconclusive.

SMILES	miR-21 act	ClpP mod	TCR activator	A549 tox	Nrf2 inh	Nrf2 ARE act
N#Cc1c(/N=C/c2ccccc2)oc(-c2ccccc2)c1-c1ccccc1	-2.4%	35.5µM*	-2.1%[46.1 µM]	0.1%	?	0.3%
CCOC(=O)c1cccc(NC(=O)COc2ccc([N+](=O)[O-])cc2)c1	11.5%	-1.0%	4.9%	-10.1%	25.9µM*	-0.3%
COC(=O)c1ccsc1NC(=O)CSc1nnnn1Cc1ccccc1	-1.1%	-3.0%	6.2%[46.1 µM]	6.0%	-6.6%	7.94µM*
CNc1ccc(/C=C2\C=Cc3ccccc32)cc1OC	/	-2.7%	/	/	/	/
CCSc1ncc(Cl)c(C(=O)N(Cc2ccccc2)Cc2ccco2)n1	?	0.5%	/	-0.2%	?	0.4%
Cc1ccc(-n2ncc3c(N(C)Cc4ccccc4)ncnc32)cc1	-4.5%	31.6µM*	/	-0.1%	/	0.7%
O=C(/C=C/c1ccc([N+](=O)[O-])cc1)c1ccco1	2.3%	1.4%	0.1%	-10.2%	-6.4%	-0.1%
CCc1ccc(NS(=O)(=O)c2ccc3[nH]c(=O)[nH]c3c2)cc1	-3.2%	/	-5.0%	-1.9%	-10.7%	-0.5%
CCOC(=O)Cn1nnc2c(sc3nc4c(c(-c5ccc(Cl)cc5)c32)CCC4)c1=O	-6.6%	-0.1%	0.2%	-12.4%	?	-0.5%
Cc1ccc2oc(-c3ccc(C)c(NC(=S)NC(=O)c4cccs4)c3)nc2c1	-74.4%	-4.8%	-1.2%[46.1 µM]	-16.9%	?	8.5%
COC(=O)c1c(NC(=O)c2cc3ccccc3c(=O)o2)sc2c1CCCC2	0.9%	0.1%	/	-4.2%	13.1%	12.6µM*
CCOC(=O)c1oc2ccc3c(c2c1C)C(=O)CC1(CCN(C(=O)OCC)CC1)O3	-10.3%	-5.3%	0.1%	1.1%	14.4%	0.1%
CCN(C)C1CN(Cc2cn(Cc3ccc(F)cc3)nn2)S(=O)(=O)C1 (configuration not stated)	/	0.3%	/	/	/	0.6%
Cc1c(-c2ccccc2)[nH]n2c(=O)c3c(nc12)CCCC3	-77.3%	25.1µM*	2.6%[46.1 µM]	-7.0%	?	3.4%
CCn1nc(C(=O)Nc2nc(-c3ccccn3)cs2)c2ccccc2c1=O	/	-1.2%	/	-7.5%	?	4.7%
Cc1ccc(C(=O)N2N=C(c3cccc(NS(C)(=O)=O)c3)CC2c2cccs2)cc1 (configuration not stated)	2.9%	-7.9%	3.1%	0.3%	23.1µM*	14.3%
Cn1c(=O)c2c(SCC(=O)Nc3ccc4c(c3)OCCO4)nc(CC(C)(C)C)nc2n(C)c1=O	0.2%	-3.3%	2.6%	?	7.31µM*	-0.4%
Cc1ccc(CN(CC(=O)NCCc2ccccc2)C(=O)c2csnn2)cc1	3.9%	/	1.8%	-13.7%	-8.9%	0.3%
O=CN1CCN(C2CC(=O)N(c3ccc(Br)cc3)C2=O)CC1 (configuration not stated)	-0.6%	35.5µM*	1.5%	-0.1%	/	0.1%
O=C(CN1C(=O)/C(=C\C=C\c2ccccc2)SC1=S)Nc1ccc(F)cc1	-3.3%	-17.7%	-7.5%[46.1 µM]	-5.6%	5.2%	0.1%
Cc1c(C(=O)N(Cc2cccc(F)c2)C2CCS(=O)(=O)C2)oc2cc(Br)ccc12 (configuration not stated)	-2.1%	-10.1%	/	-19.8%	13µM*	0.9%
COC(=O)c1c(S(N)(=O)=O)c2ccccc2n1C	-5.3%	28.2µM*	-4.8%	-2.1%	4.6%	-0.1%
COc1ccc(N(CCCN2C(=O)c3cccc4cccc(c34)C2=O)C(=O)c2cccc(OC)c2)cc1	17.6%	-2.4%	-5.3%[46.1 µM]	-6.1%	-17.4%	?
COC(=O)c1cc(=O)nc2sc(-c3ccccc3)nn12	-1.1%	28.2µM*	2.5%	-1.4%	0.0%	-0.9%
Cc1cccc(NC(=O)C2CCN(S(=O)(=O)c3cccc4nsnc34)CC2)c1	12.4%	0.8%	-0.8%	0.9%	?	-0.6%
O=C(Nc1cccc(Br)c1)c1ccc(Cl)c(S(=O)(=O)N2CCOCC2)c1	?	0.3%	0.1%[46.1 µM]	?	10.3µM*	-0.7%

Screens (PubChem)
